High-throughput results (PubChem BioAssay)
HDAC3 inh – human HDAC3 inhibition. O15379. recombinant HDAC3, fluorogenic peptide/trypsin coupled, fluorescence. inhibition, % at 8.3 µM. hit rate 0.15% among 320,000. AID 2718; in the data active means inhibition above about 26%, passing the limit was not always enough; inconclusive means no clear call, values can overlap the other calls
Pemphigus Ab inh – blocks pemphigus antibody binding to human desmoglein-3 | DSG3-coupled beads, scFv-anti-DSG3-GFP binding, flow cytometry; active compounds read low | binding (percent of control), % at 10 µM | hit rate 0.48% among 310,000;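 active means binding more than 3 SD below its plate's average and above zero; inconclusive means below that plate limit but binding exactly zero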;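 further: hits lower antibody fragment binding to DSG3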
Target sequence (P32926 whole entry, looked up, the tested form may be a part): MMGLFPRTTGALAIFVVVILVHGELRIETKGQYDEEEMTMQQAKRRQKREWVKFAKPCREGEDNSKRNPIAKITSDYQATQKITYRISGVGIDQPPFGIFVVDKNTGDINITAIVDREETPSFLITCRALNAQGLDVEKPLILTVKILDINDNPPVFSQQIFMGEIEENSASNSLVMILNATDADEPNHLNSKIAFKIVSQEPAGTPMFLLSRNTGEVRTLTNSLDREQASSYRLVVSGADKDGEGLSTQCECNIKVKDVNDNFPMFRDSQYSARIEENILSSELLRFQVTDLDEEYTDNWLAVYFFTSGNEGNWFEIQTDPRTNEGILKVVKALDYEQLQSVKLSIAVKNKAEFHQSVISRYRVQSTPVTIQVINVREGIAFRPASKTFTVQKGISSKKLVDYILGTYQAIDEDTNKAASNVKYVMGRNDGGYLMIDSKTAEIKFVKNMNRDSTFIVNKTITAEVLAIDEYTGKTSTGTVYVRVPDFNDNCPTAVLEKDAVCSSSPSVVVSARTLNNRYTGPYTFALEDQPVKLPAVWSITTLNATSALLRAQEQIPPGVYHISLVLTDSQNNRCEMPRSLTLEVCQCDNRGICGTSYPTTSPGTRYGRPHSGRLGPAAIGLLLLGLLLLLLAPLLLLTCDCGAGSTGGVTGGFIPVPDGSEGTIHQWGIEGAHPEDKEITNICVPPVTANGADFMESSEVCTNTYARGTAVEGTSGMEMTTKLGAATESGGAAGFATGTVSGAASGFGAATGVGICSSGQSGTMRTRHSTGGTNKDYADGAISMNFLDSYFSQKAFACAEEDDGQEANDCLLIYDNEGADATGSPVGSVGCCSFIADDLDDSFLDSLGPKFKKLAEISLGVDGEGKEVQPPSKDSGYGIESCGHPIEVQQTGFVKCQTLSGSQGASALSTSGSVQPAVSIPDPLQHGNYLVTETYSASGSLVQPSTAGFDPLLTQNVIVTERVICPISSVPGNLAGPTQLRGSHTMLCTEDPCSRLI
PKD1 kinase inh – blocks activity of human protein kinase D1. hit rate 0.056% among 200,000. PKD1 kinase fluorescence polarization assay. AID 797. inhibition, % (concentration not given with the values). Q15139
VLA-4 inh – inhibition in a human VLA-4 binding assay. P13612. VLA-4 expressing cells, ligand binding flow cytometry. inhibition, % (about 7 µM as worked out from the volumes in the protocol). hit rate 0.2% among 330,000
GRK2 aptamer HTS – human GRK2 inhibition via aptamer displacement. bead flow cytometry, FAM-aptamer displacement from GRK2. P25098. AID 488847. hit rate 0.59% among 330,000. inhibition of aptamer binding, % at 10 µM;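 active means inhibition of aptamer binding above 40%, roughly 3 SD of noise, on plates passing a quality check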;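 further: median bead fluorescence of bound FAM aptamer so fluorescent compounds give negative values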
LANA-H2A inh – blocks KSHV LANA binding to histone H2A/H2B; Q9QR71; cell-free LANA-H2A/H2B peptide, fluorescence polarization; inhibition, % (concentration not given with the values); hit rate 0.6% among 320,000; AID 2629; in the data active means inhibition mostly above about 10%, no sharp cut-off; inactive means mostly below about 6.7%
Each line names hits and unclear results; the compound was inactive in the other large screens; ! = not active in a repeat. Rows were chosen to be rich in hits. Some 1.8% of all compounds tested hit in one or more screens of this group. Unless noted, no stated cut-off is given here; in the data, active means inhibition above about 50%; inactive means the rest.

Cn1c(=NC(=O)c2ccccc2[N+](=O)[O-])sc2cc(S(C)(=O)=O)ccc21	Pemphigus Ab inh 86 (no result: VLA-4 inh)
CC(C(=O)OCC(=O)c1cccc([N+](=O)[O-])c1)N1C(=O)C2C3CCC(C3)C2C1=O (centres undefined)	none
CCCn1c(=N)c(C#N)cc2c(=O)n3ccccc3nc21	LANA-H2A inh 13
COc1ccc(C2=CC(c3cc(OC)c(OC)c(OC)c3)NC(=S)N2)cc1 (centres undefined)	LANA-H2A inh 20
Cc1ccc(S(=O)(=O)N2CCCCC2)cc1C(=O)OC1CCCCC1=O (centres undefined)	Pemphigus Ab inh inconclusive (no result: PKD1 kinase inh)
O=C(NCc1nc(-c2ccccc2)no1)Nc1ccc(F)cc1	none
O=C(Cn1cnc2ccccc2c1=O)Nc1nc2ccccc2s1	Pemphigus Ab inh 65
CCN(C(=O)C(C)OC(=O)CCCNC(=O)c1ccc(Cl)cc1)c1ccccc1 (centres undefined)	none (no result: PKD1 kinase inh)
CCCCN(C)C(=S)Nc1ccc2nc(N3CCN(CC)CC3)cc(C)c2c1	none
C=CCn1c(C)csc1=Nc1ccc(C(C)=O)cc1	none
COc1ccc(NC(=S)N/N=C2/CCCc3c(C)cc(C)cc32)cc1	Pemphigus Ab inh -6.5
Cc1[nH]nc(SCC(=O)NCCc2ccccc2)c1[N+](=O)[O-]	LANA-H2A inh 12.3
CSCCC(NS(=O)(=O)c1ccccc1F)C(=O)N1CCCCCCC1 (centres undefined)	none (no result: PKD1 kinase inh)
CCOc1ccc(NC(=O)CC2SC(=O)N(c3ccccc3)C2=O)cc1 (centres undefined)	HDAC3 inh 40
Cc1c2c(nc3ccccc13)CCC(C)C2 (centres undefined)	none
Cc1ccc(NC(=S)NCc2ccc(Cl)cc2)c(OC(F)F)c1	none (no result: PKD1 kinase inh)
Cc1csc(NC(=O)COc2ccc3c(c2)CCC3)n1	none (no result: PKD1 kinase inh)
CCC(CC)C(=O)Nc1cccc(S(=O)(=O)c2cccc(NC(=O)C(CC)CC)c2)c1	Pemphigus Ab inh -13
NC(=O)CSc1nc(N)c2c3c(sc2n1)CCCCC3	none
CC(C)NC(=O)C1CCN(Cc2cccc(OCc3ccccc3)c2)CC1	Pemphigus Ab inh 83 (no result: HDAC3 inh, PKD1 kinase inh, VLA-4 inh, GRK2 aptamer HTS, LANA-H2A inh)
CN=c1nc(-c2ccccc2)n(-c2ccccc2)s1	HDAC3 inh 56 (no result: PKD1 kinase inh)
CCOc1ccc(NC(=O)c2cccc(NC(C)=O)c2)cc1S(=O)(=O)N1CCCC1	none (no result: HDAC3 inh, PKD1 kinase inh, VLA-4 inh, GRK2 aptamer HTS, LANA-H2A inh)
COCCCn1c(=S)[nH]c(C)c(C)c1=O	none (no result: PKD1 kinase inh)
COc1ccc(C(=O)N2CCN(C)C(=O)[C@@H]2C)cc1OC1CCN(C(C)=O)CC1	none (no result: PKD1 kinase inh)
CCN(C(=O)Cc1c(C(=O)O)n(C)c2ccccc12)c1cc(OC)ccc1OC	Pemphigus Ab inh inconclusive (no result: PKD1 kinase inh)
COC(=O)C(Cc1ccccc1)NC(=O)c1ccc(NS(=O)(=O)c2ccc3[nH]c(=O)[nH]c3c2)cc1 (centres undefined)	LANA-H2A inh 29 (no result: PKD1 kinase inh)
O=[N+]([O-])c1ccc(S(=O)(=O)NCC(c2cccnc2)N2CCc3ccccc32)cc1 (centres undefined)	none (no result: PKD1 kinase inh)
Fc1ccc(/C=C2\CCCC3=C2NC(=S)NC3c2ccc(F)cc2)cc1 (centres undefined)	none (no result: HDAC3 inh, Pemphigus Ab inh, VLA-4 inh, GRK2 aptamer HTS, LANA-H2A inh)
COC(=O)c1ccc(Oc2ccc3nnc(C)n3n2)cc1	none
COc1ccc(C=CC(=O)c2ccc(OC)c(OC)c2)cc1O	none (no result: HDAC3 inh, PKD1 kinase inh, VLA-4 inh, GRK2 aptamer HTS, LANA-H2A inh)
Cc1ccc(NC2=C([N+](=O)[O-])CS(=O)(=O)C2)cc1	LANA-H2A inh 28
COC(=O)N/N=C/c1cn(Cc2c(Cl)cccc2Cl)c2ccccc12	Pemphigus Ab inh 81
COC(=O)c1ccc(Oc2c(F)c(F)nc(N3CCOCC3)c2F)cc1	none
N#Cc1ccc2c(c1)nnn2-c1ccccc1	none (no result: PKD1 kinase inh)
COC(=O)c1ccc(N(CC(=O)NC2CCCC2)C(=O)c2ccc(C)s2)cc1	none (no result: PKD1 kinase inh)
O=C(CSc1nc2sc3c(c2c(=O)n1-c1ccccc1)CCCC3)N/N=C/c1ccccc1C(=O)O	none (no result: PKD1 kinase inh)
COc1ccccc1C(=O)NCC(=O)N/N=C(\C)Cc1ccccc1	none (no result: Pemphigus Ab inh, PKD1 kinase inh)
O=C(O)c1cc(-c2ccc(Cl)cc2)n(-c2ccc(Cl)cc2)n1	none
CC(C)(C)C(=O)Nc1cccc(OC(F)(F)C(F)Cl)c1 (centres undefined)	LANA-H2A inh 32.2
Cc1ccc(S(=O)(=O)N2[C@@H](c3ccc(Cl)cc3)C(C(=O)O)=C[C@H]2C(C)(C)C)cc1	LANA-H2A inh active (no result: PKD1 kinase inh)
O=C(Oc1ccc2ccc(=O)oc2c1)c1cccs1	HDAC3 inh 30.4
CCOC(=O)c1ncn2c1CN(C)C(=O)c1cc(F)ccc1-2	LANA-H2A inh 29!
